Source: PubChem BioAssay (Tox21)
Unmarked numbers belong to inactive results. Active and inactive are the calls of the source. The call rests on the fitted dose curve; in most records, active means well fitted curve in the direction sought with a large enough effect in the repeat runs; inconclusive means weak or mixed curves; inactive means flat fitted curve, though single readings scatter.

Assay: qHTS assay to test for compound auto fluorescence at 535 nm (green) in HepG2 cells (AID 720675)
Conditions: green autofluorescence 485/535 nm, 1 h; series mostly up to 91.3 µM; fluorescence, % of fluorescein control: at the top concentration
Text: National Center for Advancing Translational Sciences [NCATS]
NIH Chemical Genomics Center [NCGC]
U.S. Environmental Protection Agency [EPA]
National Institutes of Environmental Health Sciences [NIEHS]
National Toxicology Program [NTP]
U.S. Food and Drug Administration [FDA]
Compound auto fluorescence often interferes with screening of the compound library against various biological targets and signaling pathways. Some of these compounds may have fluorophoric properties. Such properties may interfere with the assay outputs resulting in false positives and/or negatives. To decrease such complications and ensure the compound activities are relevant in terms of biological response, the Tox21 10K compound library was screened for auto fluorescence.
From the fluorophores used as reporter signals in our screening assays, the auto fluorescence equivalencies of compounds against three fluorophores have been evaluated: Triamterene, Fluorescein and Rose Bengal sodium for blue, green and red fluorescence, respectively. The fluorescence intensities were measured using Excitation/Emission wavelengths at 405/460nm, 485/535nm and 540/590nm for blue, green and red labels, respectively. This assay includes the green fluorescence data.
Tox21 Assay Protocol Summary:
2,000 HepG2 cells in 5 uL of culture medium (MEM containing 10% FBS) per well were dispensed into black wall/clear bottom 1536-well plates using a Multidrop Combi Dispenser (ThermoFisher Scientific, Waltham, MA). The assay plates were incubated overnight at 37 C to allow cell attachment to the well bottom, followed by the transfer of 23 nL compound or DMSO vehicle by a pintool work station (Kalypsys , San Diego, CA). After the assay plates were incubated for 1 hr at 37 C and 5% CO2, fluorescence intensities in the assay plates were measured by an Envision (PerkinElmer, Shelton, CT) plate reader using three labels for measuring blue, green and red fluorescence at […] 460, 535 and 590 nm respectively.
On the % scale 0 is the no-effect control and ±100 the full control effect.

Row | SMILES | outcome | fluorescence, % of fluorescein control [%]
1 | CC(CCO)CC(C)(C)C (stereo not given) | inactive | 
2 | Brc1ccc(Br)c(Br)c1 | inactive | 
3 | C=CC[N+](C)(C)CC=C | inactive | 
4 | C[Si]1(C)O[Si](C)(C)O[Si](C)(C)O[Si](C)(C)O1 | inactive | 
5 | CCOC(=O)n1ccn(C)c1=S | inactive | 
6 | O=S(=O)(O)c1ccc(N=Nc2c(O)ccc3cc(S(=O)(=O)O)ccc23)cc1 | inactive | 
7 | N[C@H](Cc1c[nH]c2ccccc12)C(=O)O | inactive | 
8 | CCCCC(C=O)CC (stereo not given) | inactive | 
9 | CCNc1cccc(C)c1 | inactive | 
10 | COc1ccc(OC)cc1 | inactive | 
11 | CN(C)CCOC(=O)COc1ccc(Cl)cc1 | inactive | 
12 | COc1ccc(C)cc1N | inactive | 
13 | OC1C(O)C(O)C(O)C(O)C1O (stereo not given) | inactive | 
14 | OCc1ccccc1 | inactive | 
15 | O=C(O)c1ccccc1C(=O)O | inactive | 
16 | NCCCCCCN | inactive | 
17 | CC(=O)OC1CC(C)OC(C)O1 (stereo not given) | inactive | 
18 | NCCN1CCNCC1 | inactive | 
19 | CC(=O)Oc1ccc(C)cc1 | inactive | 
20 | CC(C)=CCl | inactive | 

Row | SMILES | outcome | fluorescence, % of fluorescein control [%]
21 | CC1(C)OC[C@@H]2O[C@@]3(C(=O)O)OC(C)(C)O[C@H]3[C@@H]2O1 | inactive | 
22 | NC(=S)NNC(N)=S | inactive | 
23 | O=C(O)CCCCCCCCC(=O)O | inactive | 
24 | O=S(=O)(O)c1ccccc1 | inactive | 
25 | CCOCCOCCOCCO | inactive | 
26 | COc1cc(OC)c(C(=O)CCCN2CCCC2)c(OC)c1 | inactive | 
27 | CCCCCCCCCCCCCCCC(=O)OC(C)C | inactive | 
28 | C=CCc1ccc(OC)c(OC)c1 | inactive | 
29 | O=c1[nH]cnc2[nH]ncc12 | inactive | 
30 | OCc1cccc(Oc2ccccc2)c1 | inactive | 
31 | CC(O)CC(C)(C)O (stereo not given) | inactive | 
32 | O=C(O)c1ccc(S(=O)(=O)N(Cl)Cl)cc1 | inactive | 
33 | C=CCCCCCCCCC(=O)O | inactive | 
34 | C[C@]12CCC(=O)C=C1CC[C@@H]1[C@@H]2[C@@H](O)C[C@@]2(C)[C@H]1CC[C@]2(O)C(=O)CO | inactive | 
35 | CC1(C)S[C@@H]2[C@H](NC(=O)COc3ccccc3)C(=O)N2[C@H]1C(=O)O | inactive | 
36 | COc1ccccc1OCC(O)CO (stereo not given) | inactive | 
37 | CC(C)OP(=O)(CP(=O)(OC(C)C)OC(C)C)OC(C)C |  | -0.0085
38 | c1ccc2c(c1)Cc1ccccc1-2 | inactive | 
39 | O=C(O)c1cc2ccccc2cc1O | inactive | 
40 | CC(C)CC(=O)CC(C)CC(C)C (stereo not given) | inactive | 
